ADAM17 inh = inhibits human ADAM17. P78536. recombinant ADAM17, EDANS/DABCYL FRET peptide cleavage. inhibition, % at 6.95 µM. 370,000 tested, 0.83% active. AID 720648;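 active = inhibition above the mean of compounds lying between control limits plus 3 SD, set per campaign, cut at about 8.5% in these data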;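 note: 0% = DMSO-only wells as the low control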
KLK7 zymogen act = proKLK7 (human) activation, primary screen. P49862. purified proKLK7, EDANS-DABCYL substrate fluorescence; 100% is mature enzyme control, 0% vehicle. activation, % at 7 µM. 370,000 tested, 0.9% active. AID 652039;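 active = activation above the mean of all tested compounds plus 3 SD, computed per campaign excluding outliers beyond control limits, cut at about 13% in these data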
FAS TE block = FAS thioesterase (human) inhibition; AID 602261; recombinant FAS-TE, OMFH fluorogenic substrate, fluorescence endpoint; P49327; inhibition, % at 15 µM; 360,000 tested, 0.67% active;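 active = compounds whose normalised, plate-corrected inhibition of enzyme fluorescence in the single-dose primary screen is 50% or more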;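 note: 0% = DMSO with enzyme and 100% = substrate without enzyme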
ADAM10 inh = inhibits human ADAM10; recombinant ADAM10, EDANS/DABCYL FRET peptide cleavage, 3 h; O14672; inhibition, % at 7 µM; 370,000 tested, 0.62% active;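 active = inhibition above a per-campaign cutoff equal to the mean of compounds falling between control-based bounds plus 3 SD, cut at about 20% in these data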;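 note: 0% = DMSO wells while the 100% control is not disclosed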
Target sequence (O14672 214-748 limits assumed): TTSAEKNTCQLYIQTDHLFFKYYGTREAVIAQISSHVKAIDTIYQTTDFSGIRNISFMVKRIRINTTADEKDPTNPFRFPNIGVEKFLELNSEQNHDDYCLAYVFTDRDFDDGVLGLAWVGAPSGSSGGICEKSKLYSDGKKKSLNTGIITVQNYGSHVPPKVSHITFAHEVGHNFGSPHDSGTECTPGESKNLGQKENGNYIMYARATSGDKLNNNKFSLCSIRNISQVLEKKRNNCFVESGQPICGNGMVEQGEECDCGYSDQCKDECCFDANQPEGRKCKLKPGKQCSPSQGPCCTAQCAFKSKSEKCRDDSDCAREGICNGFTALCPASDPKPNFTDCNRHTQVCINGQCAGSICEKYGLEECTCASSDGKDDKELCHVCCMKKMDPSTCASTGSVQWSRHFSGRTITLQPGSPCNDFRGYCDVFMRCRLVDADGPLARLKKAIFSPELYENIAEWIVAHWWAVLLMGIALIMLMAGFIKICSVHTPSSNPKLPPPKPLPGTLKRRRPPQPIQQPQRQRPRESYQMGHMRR
GRIN3A LBD mod = modulators (binders) of human NR3A ligand-binding domain; 340,000 tested, 2.5% active; NR3A LBD differential scanning fluorimetry, Tm shift; 0% = protein alone, 100% = glycine-bound protein; Tm shift relative to glycine control, % at 25 µM; AID 1259313;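 active = melting temperature shift of at least 10% of the positive control shift, at one fixed dose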
* hit, by the source's call; / = no result shown; ! = not active in a repeat. An excerpt weighted towards active compounds, which were near 4.6% of everything screened.

SMILES	ADAM17 inh	KLK7 zymogen act	FAS TE block	ADAM10 inh	GRIN3A LBD mod
O=C(Nc1ccccc1C(=O)O)c1ccc(NC(=O)c2ccc(Br)o2)cc1	/	/	-3	/	13*
CCCc1cc(=O)oc2c(C)c(OCC(=O)NCCCn3ccnc3)ccc12	-26	0	-4	-72	0
CC(=O)Nc1ccc(NC(=O)C(C)OC(=O)CCN=C2NS(=O)(=O)c3ccccc32)cc1 (centres undefined)	-2	-1	-2	-11	0
COc1ccc(-c2csc(/C(C#N)=C\c3ccc(OC)c([N+](=O)[O-])c3)n2)cc1	1	-1	30	-1	33*
Cc1ccc(NC(=O)c2ccc(NS(=O)(=O)/C=C/c3ccccc3)cc2)nc1	6	0	6	16	18*
O=C(c1ccccc1F)N1CCN(c2ccccc2F)CC1	-2	0	-1	2	12*
Cc1[nH]c2ccccc2c1/C=N/NC(=O)CNC(=O)Cc1ccccc1	1	0	-3	6	-4
Cc1ccc(NC(=S)NNC(=S)Nc2ccc(C)cc2C)cc1	-4	-1	5	-1	11*
COc1ccc(NC(=O)CSc2nnc(-c3ccncc3)n2C)cc1	-1	0	-4	4	1
COc1cc(/C=C2\SC(=O)N(c3ccc(O)cc3)C2=O)cc(OC)c1OC	-3	0	-1	-3	-2
CC(=O)N1CCN(c2ccc(N3CCN(Cc4ccccc4)[C@H](C)C3)c(C)c2)[C@@H](C)C1	2	1	/	-6	/
Cc1ccc(NC(=O)c2ccc(N3C(=O)C4CC=C(Cl)CC4C3=O)cc2)cc1 (centres undefined)	0	0	7	2	26*
COC(=O)CSc1nnc(-c2cc(-c3ccccc3)n[nH]2)n1N	2	0	/	1	/
CCOC(=O)/C=c1\s/c(=C(\C#N)C(=O)NC)n(-c2ccccc2)c1=O	-2	0	-5	-5	4
CCOC(=O)[C@@]12CCCC=C1N(CCc1ccc(Cl)cc1)C(=O)[C@H]2CC(=O)N1CCCC1	1	0	/	-8	/
CCOC(=O)[C@]12CCCCC/C=C\1N(Cc1ccc(OC)cc1)C(=O)[C@H]2CC(=O)NCCCOC	1	0	/	3	/
O=C1c2cccc3c([N+](=O)[O-])ccc(c23)C(=O)N1c1nccs1	-2	0	-129	0	10*
Clc1cccc(Cl)c1/C=C/c1nc2ccccc2[nH]1	/	/	15	/	3
O=C(CN1C(=O)c2ccccc2C1=O)N1CCN(C2c3ccccc3-c3ccccc32)CC1	3	0	56*	3	-7
Cc1[nH]nc(SCC(=O)Nc2ccc(C#N)cc2)c1[N+](=O)[O-]	4	0	-7	3	31*
COc1ccc(Br)cc1/C=C/C(=O)Nc1ccc2ccccc2c1	7	-23	27	3	15*
CN(CCc1ccccc1)C(C(=O)Nc1ccc2c(c1)OCCO2)c1ccnc2ccccc12 (centres undefined)	2	0	26	4	/
O=[N+]([O-])c1ccc(SCCc2ccncc2)cc1	-2	0	4	2	11*!
Cc1nc2ccc(S(=O)(=O)NCC(=O)N(C)Cc3ccccc3F)cc2s1	-4	0	/	-10	/
COc1ccc2c(c1)OC[C@H]1[C@@H]2N2C(=O)CNC(=O)[C@@]2(C)[C@H]1c1ccccc1	-4	0	-7	-2	-3
SMILES	ADAM17 inh	KLK7 zymogen act	FAS TE block	ADAM10 inh	GRIN3A LBD mod
COc1ccc(-c2nc(NC(=O)c3ccc(OCC(=O)Nc4ccc(F)cc4)c(OC)c3)sc2C)cc1	-2	-14	-6	-10	11*
COc1cc(C(=O)Nc2ccc(NC(=O)c3cccc(Cl)c3)nc2)cc(OC)c1OC	-1	-12	12	2	27*
COC(=O)C1CN(Cc2ccc(OC)cc2)CCS(=O)(=O)N1Cc1cn(Cc2ccc(OC)cc2)nn1 (centres undefined)	2	0	/	-2	/
Oc1ccc(/C=N/Nc2ccc(C(F)(F)F)cn2)cc1	-6	1	14	-13	26*
COc1cccc(/C=N/Nc2snc(SC)c2C#N)c1O	2	-1	1	0	30*
O=C(Cc1ccc(Cl)cc1)Nc1cccc(C(=O)Nc2ccccc2C(=O)O)c1	1	-1	15	-1	13*
CCn1c(=O)c(=O)[nH]c2c(=O)oc3ccc(S(=O)(=O)Nc4ccccc4)cc3c21	-4	-1	5	-3	16*
C=CCc1cc(Cl)ccc1OC(=O)Nc1cccc(Cl)c1	-4	0	7	-4	11*
O=C(O)c1ccccc1N=Nc1c(O)[nH]c2ccc([N+](=O)[O-])cc12	/	/	-4	/	27*
O=C(Nc1ccc(NC(=S)NC(=O)c2ccccc2Cl)cc1)c1cccc(Cl)c1	-1	0	-2	-134	18*
COc1ccc(NC(=O)Nc2ccc(F)c(F)c2)c(OC)c1	3	0	-3	7	22*
O=C(COC(=O)c1cccnc1Cl)NCC1CCCO1 (centres undefined)	-1	0	-1	-6	0
CC(C)(C)C(=O)c1c(N)[nH]c(C(=O)c2ccccc2)c1-c1ccccc1	-2	-2	/	-3	/
O=C(OCCCCSc1nnc(-c2cccc3ccccc23)o1)c1ccc(F)cc1	-12	/	/	-68	/
CCOc1ccc(OCCSc2nc3ccccc3o2)cc1	-2	0	23	-3	21*
Nc1nonc1-n1nnc(C(=O)N/N=C/c2ccccc2)c1CSc1ccccc1	0	0	-2	7	35*
CC12CCC(C(=O)NNc3ccccc3)(OC1=O)C2(C)C (centres undefined)	-5	0	-2	-9	-3
Cc1ccc(N(CC(O)Cn2c3ccccc3c3ccccc32)S(C)(=O)=O)cc1 (centres undefined)	5	0	19	19	3
COc1ccccc1COC(=O)c1cccc(S(=O)(=O)N(C)Cc2ccccc2)c1	5	0	/	1	/
O=C(Nc1ccc(-c2csc(Nc3cccc(C(F)(F)F)c3)n2)cc1)c1ccccc1	1	-1	34	0	25*
Cc1ccc(NC(=S)NNC(=O)c2cnccn2)cc1	0	1	/	-4	/
Nc1ncnc2c1ncn2[C@@H]1O[C@H](CNC(=O)[C@@H](N)C2CCCCC2)[C@@H](O)[C@H]1O	-4	0	-10	2	15*
COc1ccc(/C=N/NC(=O)c2cc(-c3ccc4c(c3)OCO4)n[nH]2)cc1OC	-3	1	-4	-8	25*

Screens deposited in PubChem by several laboratories.
